Hits are enriched below; roughly 3.1% of the tested compounds scored in any of these assays.
HSP90 inh – HSP90 inhibitors, primary screen, cell lysate, luminescence; Heat shock protein HSP 90 (rabbit reticulocyte lysate; luciferase refolding); Rabbit reticulocyte lysate, luciferase refolding luminescence, 3 h; inhibition, % at 5.6 µM; 290,000 compounds, 0.91% hits; AID 1789, 2009;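 active = inhibition above the screen-wide mean plus 3 SD, computed separately per campaign, cut at about 16% in these data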;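 note: 0% = DMSO wells and 100% = 60 µM geldanamycin wells; inhibitors lower the luminescence because luciferase stays unfolded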
ARNT TACC3 PPI – disruptors of ARNT/TACC3 protein interaction, primary screen, biochemical, AlphaScreen, single concentration; AID 623870, 2012; AlphaScreen His-ARNT PAS-B/GST-TACC3 binding, luminescence; TACC3 fragment carries E629A point mutation; Transforming acidic coiled-coil-containing protein 3 (Homo sapiens), Q9Y6A5; inhibition, % at 9.99 µM; 390,000 compounds, 0.66% hits;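 active = mean inhibition of replicates at least 50% and at least half of replicates each reaching 50%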;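 note: 0% = complete ARNT plus TACC3 wells and 100% = ARNT alone without TACC3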
HSF1 activator – HSF-1 activators, primary screen, NIH3T3-HGL cells, MG132 stress, luminescence, single point; NIH3T3-HGL HSF-1 luciferase reporter, 8 h; 100% = twice DMSO control signal; activation, % at 9 µM; 300,000 compounds, 1.7% hits; AID 504408, 2011;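 active = mean replicate activation of at least 50% with a set share of replicates each reaching 50%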;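 note: 0% = median of the neutral control wells and 100% = twice that signal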
HIF activator – HIF pathway transcriptional activators, primary screen, cell-based, U2OS HRE-luciferase, luminescence; U2OS HRE-luciferase reporter; normalized: DMSO 0%, desferrioxamine 100%; activation, % at 7.5 µM (by protocol); 300,000 compounds, 0.32% hits;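 active = mean activation of at least 10% of the iron chelator positive control signal, with at least half of replicates also reaching 10%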
HSF1 inhib – HSF1 inhibitors in luciferase reporter cells, primary screen, cell-based, NIH3T3, luminescence; NIH3T3-HGL HSE-luciferase, MG132-induced, luminescence 8 h; active compounds read low; AID 2098, 2009; activity change, negative = inhibition, % at 7.5 µM (by protocol); 300,000 compounds, 0.77% hits;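 active = more than half of replicate wells show activity change below -50%, luminescence cut by over half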;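 note: luciferase reports HSF-1 transcriptional activity via heat shock element; 0% = median of DMSO wells and -100% = zero luminescence signal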
Active calls of the source: *; ? = inconclusive; · = not tested or not shown.

SMILES	HSP90 inh	ARNT TACC3 PPI	HSF1 activator	HIF activator	HSF1 inhib
O=C(C[C@H]1CC[C@H](NS(=O)(=O)c2ccc(F)cc2)[C@H](CO)O1)NC1CCC1	·	-1	·	·	·
CCNC(=O)C[C@H]1CC[C@@H]2[C@@H](COc3ccc(NC(=O)Nc4ccc(Cl)cc4)cc3C(=O)N2C)O1	·	-6	·	·	·
Cc1noc(C)c1NC(=O)Nc1ccc2c(c1)C(=O)N([C@@H](C)CO)C[C@@H](C)[C@@H](CN(C)C(=O)Cc1ccccc1)OCCCC[C@@H](C)O2	·	0	·	·	·
COCC(=O)N1C[C@H](C)[C@@H](OC)CN(C)C(=O)c2ccc(NC(=O)c3ccc(OC)cc3)cc2OC[C@H]1C	·	-8	·	·	·
O=C(O)c1ccccc1Nc1ccc([N+](=O)[O-])cc1C(=O)O	-2	-6	-8	14*	-3
O=C(N/N=C/C=C/c1ccccc1)c1cccs1	-1	3	?	1	17
CCN1C(=O)CSC1=Nc1ccc(OC)cc1	-5	-8	31	0	7
O=S(=O)(O)c1cc(O)c2c(O)c(N=Nc3cc(Cl)ccc3O)c(S(=O)(=O)O)cc2c1	-1	69*	-23	-5	-13
COCCNC(=O)c1cc2c(c(-c3cccc(C4=CCCC4)c3)n1)[C@@H](CCO)N([S@](=O)C(C)(C)C)C2	·	1	·	·	·
CCOC(=O)c1c(C)nc2c(C)cccn12	1	-6	-92	0	-89*
O=C(c1ccccc1)N1CC[C@@H]2[C@H]1c1cc(-c3ccc(F)cc3)ccc1N[C@@H]2CO	·	-9	·	·	·
CC(C)c1ccc(/C=C(\NC(=O)c2ccccc2)C(=O)NCCCn2ccnc2)cc1	-1	·	59*	0	22
COc1ccc(/C=C/C(=O)C23CC4CC(CC(C4)C2)C3)cc1CN1CCOCC1	1	·	122*	0	64
CC(C)NC(=O)Nc1ccc2c(c1)C(=O)N([C@@H](C)CO)C[C@@H](C)[C@@H](CN(C)C(=O)c1ccncc1)OCCCC[C@H](C)O2	·	1	·	·	·
C=CCn1c(=NC(=O)C2CC2)sc2cc(NC(C)=O)ccc21	-1	-2	-65	1	-55*
CCN=c1scc(C)n1/N=C/c1ccc(O)c(O)c1O	0	79*	13	-1	10
O=C(NCCCn1ccnc1)Nc1cccc(Cl)c1	-1	61*	48	0	3
O=C(CN1CCOCC1)N[C@@H]1CC[C@@H](CCNS(=O)(=O)c2ccccc2F)O[C@H]1CO	·	-8	·	·	·
COc1ccc2oc(=O)c(C(=O)N3CCN(c4ccccc4)CC3)cc2c1	-1	-2	82*	1	44
COc1ccc(-c2cc3nc(C)n(N)c(=O)c3s2)cc1	85*	-6	-72	-6	-70*
COc1ccc(NS(=O)(=O)c2ccc3ccccc3c2)c2ncccc12	11	12	393*	1	311
COc1cccc(OC)c1C(=O)NC(=O)Nc1c(F)cc(F)cc1F	1	7	-9	-1	-4
Cn1cnc(S(=O)(=O)N2CC[C@@H]3[C@@H](CO)Nc4ccc(-c5ccccc5F)cc4[C@@H]32)c1	·	26	·	·	·
COc1ccc(C(=O)NC(=S)N(C)Cc2ccccc2)cc1Br	-2	-2	54*	0	21
O=C(NCC1CC1)[C@H]1N[C@H]2c3ccc(C4=CCCCC4)c(=O)n3C[C@H]2[C@@H]1CO	·	-3	·	·	·
SMILES	HSP90 inh	ARNT TACC3 PPI	HSF1 activator	HIF activator	HSF1 inhib
C[C@@H]1CN([C@H](C)CO)S(=O)(=O)c2ccc(C#Cc3ccncc3)cc2O[C@H]1CN(C)C(=O)C1CCC1	·	-1	·	·	·
CCN(CC)c1ccc(N=Nc2ncn[nH]2)cc1	-3	70*	28	1	-1
Cc1noc(C)c1S(=O)(=O)N(C)C[C@@H]1Oc2c(NC(=O)C3CC3)cccc2C(=O)N([C@@H](C)CO)C[C@@H]1C	·	-4	·	·	·
COCC(=O)N(C)C[C@@H]1Oc2cc(-c3ccccc3F)ccc2S(=O)(=O)N([C@H](C)CO)C[C@@H]1C	·	-3	·	·	·
C=CC1=C(C(=O)O)N2C(=O)[C@@H](NC(=O)/C(=N\O)c3csc(N)n3)[C@H]2SC1 (stereo in doubt)	·	64*	-5	0	3
NCC[C@H]1CC[C@H](NC(=O)C2CCCCC2)[C@@H](CO)O1	·	5	·	·	·
Clc1ccccc1OCc1nc(-c2ccccn2)no1	8	13	60*	0	28
C[C@@H]1CN([C@@H](C)CO)C(=O)c2cc(NC(=O)C3CC3)ccc2O[C@@H]1CN(C)Cc1ccncc1	·	2	·	·	·
C=CCOc1ccc(-c2nc3c(c(=O)[nH]c(=O)n3Cc3ccccc3)n2CCCOC)cc1	1	-3	63*	0	19
CN1C(=O)c2cc(NC(=O)C3CC3)ccc2OC[C@H]2O[C@H](CC(=O)NCC3CCCCC3)CC[C@@H]21	·	-4	·	·	·
CC(C)NC(=O)NCC[C@@H]1CC[C@H](NC(=O)CN(C)C)[C@H](CO)O1	·	-12	·	·	·
CCOC(=O)N=Nc1c2ccccc2c2nc3no[nH]c3nc12	6	14	-95	-3	-95*
COC(=O)Cn1c2ccc(OC)cc2c2nc(C)sc21	2	6	88*	0	33
COc1ccc2c(c1)CC/C(=C/c1ccccn1)C2=O	2	0	66*	3	38
CCCNC(=O)C[C@H]1CC[C@@H]2[C@H](COc3ccc(NC(=O)C4CCCC4)cc3C(=O)N2C)O1	·	3	·	·	·
CO[C@@H]1CN(C)C(=O)c2cc(NC(=O)Nc3ccccc3F)ccc2OC[C@H](C)N(CC2CC2)C[C@H]1C	·	4	·	·	·
COc1ccc(N2C(=O)C(Cl)=C(N3CCOCC3)C2=O)cc1	4	1	4	-23	-3
Nc1cc(-c2nn[nH]n2)ccc1F	-1	·	-6	0	2
CNC(=O)c1ccc(S(=O)(=O)c2ccc(Cl)cc2)c(NC(C)=O)c1	0	-14	-28	-1	-10
C[C@@H]1CCCCO[C@@H](CN(C)S(=O)(=O)c2ccccc2)[C@@H](C)CN([C@@H](C)CO)C(=O)c2cc(NC(=O)Nc3ccc(C(F)(F)F)cc3)ccc2O1	·	-1	·	·	·
COC(=O)/C(C#N)=C/c1c(N2CCN(c3ccccc3)CC2)nc2ccccn2c1=O	-1	8	36	3	32
